The record followed here is PubChem BioAssay (EPA / NIEHS).

Results filed as inconclusive are left out. Where a structure was tested more than once in an assay, its records may differ in their call. Calls of active or inactive are those of the source. The calls were made as follows, unless noted: active = hit-call score of the fitted dose curve at least 0.9, where 1 is the maximum; inactive = score below 0.9.

Assay [1] can be described thus: ATG_PXRE_CIS: Attagene CIS-FACTORIAL HepG2 Assay for human Pregnane X Receptor Element (PXRE) (AID 2282957). Particulars: HepG2 Attagene CIS-FACTORIAL PXRE reporter, mRNA; actives raise or lower the signal. The essentials:
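Using HepG2 transfected with multiple reporter transcription units, endogenous factor-driven transcription was scored as reporter mRNA after 24 h exposure.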

Assay [2] in a line: ATG_PPRE_CIS: Attagene CIS-FACTORIAL HepG2 Assay for human Peroxisome Proliferator-activated Response Element (PPRE) (AID 2282958). To be noted: HepG2 PPRE cis-element reporter, Attagene transcription factor profiling; actives raise or lower the signal. The essentials: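 In this cell-based multiplex, a PPRE cis element drives a reporter sequence in transiently transfected HepG2 cells. Following 24 h treatment, labeled cDNA amplicons are sized and quantified by capillary electrophoresis, with DMSO defining baseline.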

Assay [3] is described as follows: ATG_RORE_CIS: Attagene CIS-FACTORIAL HepG2 Assay for human RAR-related Orphan Receptor Element (RORE) (AID 2282959). Particulars: HepG2 Attagene cis-factorial RORE reporter, mRNA; actives raise or lower the signal. The method in brief:
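Endogenous factor activity at a cis response element is read as reporter transcript levels in HepG2 cells, 24 h post-dose. Transcripts are quantified by RT-PCR with capillary electrophoresis, and data fitted in both directions against DMSO.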

Assay [4] in a line: ATG_Sox_CIS: Attagene CIS-FACTORIAL HepG2 Assay for human SRY-box transcription factor (SOX) (AID 2282960). To be noted: HepG2 Attagene cis-factorial SOX reporter, mRNA; actives raise or lower the signal. The method in brief: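 Measures mRNA induction of a SOX1-associated reporter in HepG2 after 24 h dosing. Fluorescently labelled RT-PCR fragments are separated by capillary electrophoresis, and gain or loss relative to DMSO control is fitted.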

In assay [5] the target is Transcription factor Sp1 (Homo sapiens) (UniProt P08047). Put plainly: ATG_Sp1_CIS: Attagene CIS-FACTORIAL HepG2 Assay for human Specificity Protein 1 (Sp1) (AID 2282961). Particulars: HepG2 Sp1 cis-reporter transcription, actives raise or lower the signal. The essentials: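 Cells: HepG2, transiently transfected with cis-regulated multiplexed reporters. Exposure: 24 h. Detection: reporter transcripts amplified, fluorescently labeled, restriction-digested and sized by capillary electrophoresis. Analysis: bidirectional fit relative to DMSO.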

The target in assay [6] is Signal transducer and activator of transcription 3 (Homo sapiens) (UniProt P40763). Kind of assay: ATG_STAT3_CIS: Attagene CIS-FACTORIAL HepG2 Assay for human Signal Transducer and Activator of Transcription 3 (STAT3) (AID 2282963). To be noted: HepG2, Attagene cis-factorial STAT3 reporter transcription; actives raise or lower the signal. The method in brief:
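Readout is reporter transcript quantified by RT-PCR and capillary electrophoresis, with 6-FAM primer extension and HpaI digestion. Total RNA is taken 24 h after dosing transiently transfected HepG2 carrying cis-regulated reporter units. Bidirectional fit against DMSO.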

Assay [7] is described as follows: ATG_TA_CIS: Attagene CIS-FACTORIAL HepG2 Assay for human TA Basal Promoter (AID 2282964). Particulars: HepG2 Attagene CIS-factorial TA basal promoter reporter; actives raise or lower the signal. The essentials:
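Cis-factorial format in HepG2: reporters report endogenous factors, not chimeric Gal4 fusions. After 24 h treatment, reporter transcripts were measured by RT-PCR-capillary electrophoresis fluorescence, analysed bidirectionally versus DMSO.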

Assay [8] in a line: ATG_TCF_b_cat_CIS: Attagene CIS-FACTORIAL HepG2 Assay for human T-Cell-Factor with beta-catenin (TCF/b-cat) (AID 2282965). To be noted: HepG2 TCF/beta-catenin cis-reporter transcription, actives raise or lower the signal. The method in brief: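 Endogenous transcription factor activity is captured through cis-promoter reporter constructs transiently introduced into human HepG2 liver cells. Induced reporter mRNA is measured after 24 h and fitted bidirectionally relative to DMSO.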

Assay [9] can be described thus: ATG_TAL_CIS: Attagene CIS-FACTORIAL HepG2 Assay for human TAL Basal Promoter (AID 2282966).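 Also: background control endpoint measuring basal TAL promoter reporter mRNA not a specific factor.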 To be noted: HepG2 Attagene cis-factorial TAL promoter reporter; actives raise or lower the signal. The method in brief:
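After 24 hours of chemical exposure, transfected HepG2 cells yielded RNA that was converted to 6-FAM-labelled, HpaI-digested reporter fragments for capillary electrophoresis. Values derive from bidirectional fitting against DMSO controls.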

A short description of assay [10]: ATG_TGFb_CIS: Attagene CIS-FACTORIAL HepG2 Assay for human Transforming Growth Factor (TGF) (AID 2282967). Particulars: HepG2 Attagene CIS TGFb reporter, mRNA transcription; actives raise or lower the signal. The method in brief:
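Multiplexed cis-reporter HepG2 system, 24 h treatment; mRNA induction read by fluorescence after RT-PCR and CE; DMSO negative control, bidirectional curve fitting.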

Assay [11] is described as follows: ATG_VDRE_CIS: Attagene CIS-FACTORIAL HepG2 Assay for human Vitamin D Receptor Element (VDRE) (AID 2282968). To be noted: HepG2 VDRE cis-reporter transcription, actives raise or lower the signal. The method in brief: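 Readout is VDRE-driven reporter mRNA reflecting endogenous factor activity in human HepG2 cells, sampled 24 h post-dose. Quantification used labelled RT-PCR products separated by capillary electrophoresis; bidirectional analysis relative to DMSO.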

Assay [12] deals with Nuclear receptor subfamily 1 group I member 3 (Homo sapiens) (UniProt Q14994). Put plainly: ATG_CAR_TRANS: Attagene TRANS-FACTORIAL HepG2 Assay for human Constitutive Androstane Receptor (CAR) (AID 2282969; active = hit-call score of the fitted dose curve at least 0.9, where 1 is the maximum;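 also: activators raise reporter mRNA above DMSO so AC50 marks induction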). Particulars: HepG2 Attagene TRANS-FACTORIAL CAR reporter. The method in brief:
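Signal is reporter mRNA induction relative to DMSO, measured 24 h after dosing by RT-PCR with fluorescent primer extension and capillary electrophoresis. Human HepG2 liver cells carried transiently transfected chimeric NR-Gal4/GAL4-UAS reporter constructs.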

For assay [13], the target named is X-box-binding protein 1 (Homo sapiens) (UniProt P17861). Put plainly: ATG_Xbp1_CIS: Attagene CIS-FACTORIAL HepG2 Assay for human X-box Binding Protein 1 (XBP1) (AID 2282972). Particulars: HepG2 XBP1 cis-element reporter, Attagene multiplex; actives raise or lower the signal. The essentials:
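Multiplexed cis-reporter readout in transfected HepG2 liver cells. Exposure lasted 24 hours. Activity in either direction was fitted against DMSO as negative control and baseline.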

Assay [14] can be described thus: ATG_GAL4_TRANS: Attagene TRANS-FACTORIAL HepG2 Assay for GAL4 (Internal Marker) (AID 2282976; active = hit-call score of the fitted dose curve at least 0.9, where 1 is the maximum). Particulars: HepG2 Attagene TRANS GAL4 internal marker reporter. The essentials:
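First, HepG2 cells were transfected with reporter units under GAL4-UAS control. Next, they were treated with chemical for 24 h. Finally, RNA was reverse-transcribed, PCR-amplified, FAM-labelled and resolved by capillary electrophoresis, with induction scored against DMSO.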

Assay [15] has as its target Estrogen-related receptor gamma (Homo sapiens) (UniProt P62508). Kind of assay: ATG_ERRg_TRANS: Attagene TRANS-FACTORIAL HepG2 Assay for human Estrogen-Related Receptor gamma (ERRg) (AID 2282977; active = hit-call score of the fitted dose curve at least 0.9, where 1 is the maximum;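 also: hits increase reporter signal over DMSO so potencies reflect activators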). Particulars: HepG2 Attagene TRANS reporter, ERRg transactivation. The method in brief: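 Induction of reporter transcripts through a chimeric NR-Gal4 protein is quantified in transfected human HepG2 liver cells after 24 h chemical exposure, using RT-PCR with capillary electrophoresis detection and DMSO as baseline.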

Assay [16] in a line: ATG_SREBP_CIS: Attagene CIS-FACTORIAL HepG2 Assay for human Sterol Regulatory Element Binding (SREBP) (AID 2282962). Particulars: HepG2 Attagene cis-factorial SREBP reporter, mRNA; actives raise or lower the signal. The essentials: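 Endogenous factor activity is measured in HepG2 through multiplexed reporter units under cis-element control. Following a 24 h incubation, reporter transcripts are reverse-transcribed, PCR-amplified and sized by capillary electrophoresis; activity is fitted in both directions relative to DMSO.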

For assay [17], the target named is Steroid hormone receptor ERR1 (Homo sapiens) (UniProt P11474). Put plainly: ATG_ERRa_TRANS: Attagene TRANS-FACTORIAL HepG2 Assay for human Estrogen-Related Receptor alpha (ERRa) (AID 2282971; active = hit-call score of the fitted dose curve at least 0.9, where 1 is the maximum). Particulars: HepG2 Attagene TRANS reporter, ERRa transactivation. The essentials:
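Reporter transcript induction was quantified by RT-PCR and capillary electrophoresis of FAM-labelled, HpaI-cut products after 24 h treatment of HepG2 cells carrying transiently transfected GAL4-UAS reporter units and an exogenous ERRa-Gal4 fusion; activity scored as increase over DMSO.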

The nature of assay [18]: ATG_M_19_TRANS: Attagene TRANS-FACTORIAL HepG2 Assay for M19 Transcription Factor (Internal Marker) (AID 2282974; active = hit-call score of the fitted dose curve at least 0.9, where 1 is the maximum). To be noted: HepG2 Attagene TRANS-FACTORIAL M19 internal marker reporter. The essentials:
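Reporter mRNA induction was measured in transfected HepG2 cells 24 h after dosing. Endpoint fitted upward relative to DMSO and serves as a background control within the multiplexed TRANS panel.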

Assay [19] addresses Glucocorticoid receptor (Homo sapiens) (UniProt P04150). Kind of assay: ATG_GR_TRANS: Attagene TRANS-FACTORIAL HepG2 Assay for human Glucocorticoid Receptor (GR) (AID 2282978; active = hit-call score of the fitted dose curve at least 0.9, where 1 is the maximum;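 also: activators score as hits since higher reporter transcript over DMSO is fitted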). Particulars: HepG2 Attagene TRANS GR reporter, mRNA transcription. The method in brief:
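Reporter transcript levels, detected by fluorescence after RT-PCR and capillary electrophoresis, served as the endpoint. HepG2 cells bearing transfected GAL4-UAS reporters responsive to NR-GAL4 chimeras were incubated with compound 24 h; DMSO defined baseline.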

Assay [20] addresses Estrogen receptor (Homo sapiens) (UniProt P03372). Kind of assay: ATG_ERa_TRANS: Attagene TRANS-FACTORIAL HepG2 Assay for human Estrogen Receptor alpha (ERa) (AID 2282970; active = hit-call score of the fitted dose curve at least 0.9, where 1 is the maximum). To be noted: HepG2 Attagene TRANS ERa GAL4 reporter, mRNA. The essentials: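 Liver-derived HepG2 cells expressing chimeric nuclear receptor-Gal4 proteins from transient transfection were exposed for 24 hours. Gain of reporter mRNA signal versus DMSO, read by capillary electrophoresis of FAM-labelled PCR products, was recorded.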

Chain of Transcription factor Sp1 (Homo sapiens) (P08047 whole entry, looked up): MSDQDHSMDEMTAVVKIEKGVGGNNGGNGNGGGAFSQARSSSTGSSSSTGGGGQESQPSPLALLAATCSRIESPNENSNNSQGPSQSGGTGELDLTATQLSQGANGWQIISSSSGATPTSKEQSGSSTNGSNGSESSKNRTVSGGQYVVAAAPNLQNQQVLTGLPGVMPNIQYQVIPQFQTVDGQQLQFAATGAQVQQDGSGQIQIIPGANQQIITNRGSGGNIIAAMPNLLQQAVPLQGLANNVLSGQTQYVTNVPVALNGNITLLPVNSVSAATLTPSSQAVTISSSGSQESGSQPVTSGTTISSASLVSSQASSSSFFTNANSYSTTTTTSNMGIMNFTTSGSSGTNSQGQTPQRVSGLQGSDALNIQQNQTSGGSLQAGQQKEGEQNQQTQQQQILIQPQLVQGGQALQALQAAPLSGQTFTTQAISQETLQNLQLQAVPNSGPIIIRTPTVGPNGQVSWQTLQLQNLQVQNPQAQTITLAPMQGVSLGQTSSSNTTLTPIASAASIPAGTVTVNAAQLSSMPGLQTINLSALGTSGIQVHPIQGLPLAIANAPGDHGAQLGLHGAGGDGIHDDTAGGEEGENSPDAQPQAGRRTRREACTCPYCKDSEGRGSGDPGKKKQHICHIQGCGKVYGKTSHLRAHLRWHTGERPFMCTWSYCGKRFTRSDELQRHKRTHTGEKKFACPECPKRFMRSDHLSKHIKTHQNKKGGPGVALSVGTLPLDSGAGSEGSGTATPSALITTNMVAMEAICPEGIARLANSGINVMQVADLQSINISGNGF
Chain of Nuclear receptor subfamily 1 group I member 3 (Homo sapiens) (Q14994 whole entry, looked up, the tested form may be a part): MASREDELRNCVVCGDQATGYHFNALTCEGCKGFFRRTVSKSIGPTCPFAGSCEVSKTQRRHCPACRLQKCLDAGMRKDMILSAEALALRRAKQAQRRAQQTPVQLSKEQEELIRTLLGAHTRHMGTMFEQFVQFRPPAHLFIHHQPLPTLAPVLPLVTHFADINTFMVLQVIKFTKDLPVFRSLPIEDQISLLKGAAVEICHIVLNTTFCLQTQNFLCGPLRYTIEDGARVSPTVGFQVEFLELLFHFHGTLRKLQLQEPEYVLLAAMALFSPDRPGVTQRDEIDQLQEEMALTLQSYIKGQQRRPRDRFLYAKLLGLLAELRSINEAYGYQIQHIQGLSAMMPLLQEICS
Chain of X-box-binding protein 1 (Homo sapiens) (P17861 whole entry, looked up): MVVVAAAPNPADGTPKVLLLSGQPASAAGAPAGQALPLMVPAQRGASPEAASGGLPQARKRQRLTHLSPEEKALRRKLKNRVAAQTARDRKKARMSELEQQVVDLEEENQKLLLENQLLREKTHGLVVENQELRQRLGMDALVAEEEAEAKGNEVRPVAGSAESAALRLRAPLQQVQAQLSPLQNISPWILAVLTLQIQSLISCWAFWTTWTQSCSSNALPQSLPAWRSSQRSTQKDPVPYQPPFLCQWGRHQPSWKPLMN
Chain of Glucocorticoid receptor (Homo sapiens) (P04150 whole entry, looked up, the tested form may be a part): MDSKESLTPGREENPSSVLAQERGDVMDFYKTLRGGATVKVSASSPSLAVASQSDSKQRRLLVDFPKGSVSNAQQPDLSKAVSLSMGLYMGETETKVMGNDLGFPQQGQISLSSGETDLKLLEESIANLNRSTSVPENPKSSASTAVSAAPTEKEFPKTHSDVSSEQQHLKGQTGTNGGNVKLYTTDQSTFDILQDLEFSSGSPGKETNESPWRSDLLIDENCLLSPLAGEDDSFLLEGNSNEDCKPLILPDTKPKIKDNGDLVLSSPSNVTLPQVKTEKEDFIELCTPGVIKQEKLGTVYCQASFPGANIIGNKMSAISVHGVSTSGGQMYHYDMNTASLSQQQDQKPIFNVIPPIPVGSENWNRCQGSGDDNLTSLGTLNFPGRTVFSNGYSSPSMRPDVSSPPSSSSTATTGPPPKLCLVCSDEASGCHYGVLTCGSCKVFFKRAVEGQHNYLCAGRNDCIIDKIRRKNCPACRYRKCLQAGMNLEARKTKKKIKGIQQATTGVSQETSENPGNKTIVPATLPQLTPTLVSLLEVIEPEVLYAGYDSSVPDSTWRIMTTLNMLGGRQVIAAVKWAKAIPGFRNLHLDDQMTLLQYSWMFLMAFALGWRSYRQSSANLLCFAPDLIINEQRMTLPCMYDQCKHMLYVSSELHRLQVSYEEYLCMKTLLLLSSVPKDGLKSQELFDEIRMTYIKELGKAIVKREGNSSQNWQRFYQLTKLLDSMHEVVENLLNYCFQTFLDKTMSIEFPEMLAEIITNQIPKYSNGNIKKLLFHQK
Chain of Signal transducer and activator of transcription 3 (Homo sapiens) (P40763 whole entry, looked up): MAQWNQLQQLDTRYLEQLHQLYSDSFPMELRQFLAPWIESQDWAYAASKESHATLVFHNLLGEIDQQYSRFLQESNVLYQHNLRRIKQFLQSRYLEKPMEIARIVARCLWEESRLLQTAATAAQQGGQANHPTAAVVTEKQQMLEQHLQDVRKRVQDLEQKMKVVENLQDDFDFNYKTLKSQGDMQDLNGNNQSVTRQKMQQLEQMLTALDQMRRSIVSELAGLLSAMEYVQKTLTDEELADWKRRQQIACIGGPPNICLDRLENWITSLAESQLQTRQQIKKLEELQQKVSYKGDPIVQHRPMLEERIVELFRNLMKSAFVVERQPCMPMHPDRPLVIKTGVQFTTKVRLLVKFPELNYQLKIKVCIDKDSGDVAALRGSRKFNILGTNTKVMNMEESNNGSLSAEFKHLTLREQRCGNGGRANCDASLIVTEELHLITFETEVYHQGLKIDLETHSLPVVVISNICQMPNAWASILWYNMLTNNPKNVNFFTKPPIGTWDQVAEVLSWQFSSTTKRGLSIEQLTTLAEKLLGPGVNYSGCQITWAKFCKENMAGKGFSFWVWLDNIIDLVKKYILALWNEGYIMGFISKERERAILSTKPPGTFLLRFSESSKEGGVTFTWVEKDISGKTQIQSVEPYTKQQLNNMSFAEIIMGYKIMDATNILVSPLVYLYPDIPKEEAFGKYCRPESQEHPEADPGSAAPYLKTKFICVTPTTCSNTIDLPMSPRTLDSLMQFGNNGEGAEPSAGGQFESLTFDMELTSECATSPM
Chain of Steroid hormone receptor ERR1 (Homo sapiens) (P11474 whole entry, looked up, the tested form may be a part): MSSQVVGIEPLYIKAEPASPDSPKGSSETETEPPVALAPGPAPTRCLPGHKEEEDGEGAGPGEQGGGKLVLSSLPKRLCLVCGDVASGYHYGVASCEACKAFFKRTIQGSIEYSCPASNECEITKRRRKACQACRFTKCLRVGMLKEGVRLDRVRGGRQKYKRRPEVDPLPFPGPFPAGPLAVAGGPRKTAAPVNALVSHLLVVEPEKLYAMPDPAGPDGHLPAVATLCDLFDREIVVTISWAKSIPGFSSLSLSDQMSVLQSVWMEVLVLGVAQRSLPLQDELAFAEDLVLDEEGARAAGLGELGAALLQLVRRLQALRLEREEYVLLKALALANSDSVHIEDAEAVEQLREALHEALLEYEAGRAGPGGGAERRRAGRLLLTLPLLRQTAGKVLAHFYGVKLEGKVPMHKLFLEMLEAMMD
Chain of Estrogen-related receptor gamma (Homo sapiens) (P62508 whole entry, looked up, the tested form may be a part): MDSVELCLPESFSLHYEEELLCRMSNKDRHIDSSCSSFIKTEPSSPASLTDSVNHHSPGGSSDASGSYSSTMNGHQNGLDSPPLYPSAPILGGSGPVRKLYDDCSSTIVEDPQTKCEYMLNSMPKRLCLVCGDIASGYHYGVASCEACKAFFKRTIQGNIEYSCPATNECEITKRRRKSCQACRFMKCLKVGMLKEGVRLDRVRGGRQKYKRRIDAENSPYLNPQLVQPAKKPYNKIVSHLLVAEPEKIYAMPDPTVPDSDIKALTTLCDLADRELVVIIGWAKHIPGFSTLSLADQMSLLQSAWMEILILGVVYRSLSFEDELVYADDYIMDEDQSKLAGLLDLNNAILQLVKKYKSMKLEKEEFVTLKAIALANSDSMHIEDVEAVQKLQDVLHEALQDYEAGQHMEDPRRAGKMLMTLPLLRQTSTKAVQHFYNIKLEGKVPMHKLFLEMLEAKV
Chain of Estrogen receptor (Homo sapiens) (P03372 whole entry, looked up, the tested form may be a part): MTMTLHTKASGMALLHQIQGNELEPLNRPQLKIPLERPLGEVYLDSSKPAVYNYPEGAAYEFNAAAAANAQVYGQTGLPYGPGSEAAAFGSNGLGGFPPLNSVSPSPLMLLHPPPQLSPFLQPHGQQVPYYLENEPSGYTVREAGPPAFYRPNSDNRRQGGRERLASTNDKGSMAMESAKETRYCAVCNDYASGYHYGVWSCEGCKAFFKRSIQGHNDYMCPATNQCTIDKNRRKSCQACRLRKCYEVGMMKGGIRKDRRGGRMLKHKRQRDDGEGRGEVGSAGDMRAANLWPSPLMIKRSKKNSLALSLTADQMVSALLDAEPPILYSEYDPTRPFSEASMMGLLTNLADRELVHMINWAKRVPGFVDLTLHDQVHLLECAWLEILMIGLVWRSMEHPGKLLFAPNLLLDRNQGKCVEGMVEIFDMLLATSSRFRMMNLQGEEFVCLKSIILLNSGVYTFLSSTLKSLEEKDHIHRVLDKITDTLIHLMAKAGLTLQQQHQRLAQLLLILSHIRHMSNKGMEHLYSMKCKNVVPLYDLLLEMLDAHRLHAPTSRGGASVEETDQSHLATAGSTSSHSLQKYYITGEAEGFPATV

As for `C=CC(F)(F)C(F)(F)C(F)(F)C(F)(F)F`, the compound was called inactive in assay [1], in assay [2], in assay [3], in [4], in assay [5] and in assay [6]. In addition, the compound was classed as inactive in assay [7], in assay [8], in assay [9], in assay [10], in assay [11] and in assay [12]. Further, the result in assay [13], in assay [14] and in assay [15] was inactive.

As for `CCOC(OCC)C(=O)c1ccccc1`, the AC50 (usually the concentration at which the activity in the assay is half-maximal) in assay [1] is 36.8 µM (active). For the same compound, the compound was called inactive in [2], in assay [3], in assay [4], in assay [16], in assay [6] and in assay [7]. Further, the call in assay [8], in assay [9], in assay [10], in [11], in assay [12] and in assay [17] was inactive. For the same compound, the compound was called inactive in assay [13], in assay [18], in assay [14], in assay [15] and in assay [19].

Turning to `CC1CNCC(C)O1` (configuration not stated), the outcome in [1], in [2], in [3], in assay [4], in assay [5] and in assay [16] was inactive. The result in [7], in assay [8], in assay [9], in assay [10], in [11] and in assay [12] was inactive. Also, the outcome in assay [13], in assay [14] and in assay [19] was inactive.

On to `COc1cc(OC)nc(NC(=O)NS(=O)(=O)Nc2ccccc2C(=O)N(C)C)n1`, for which the call in assay [1], in [2], in assay [3], in assay [4], in [5] and in assay [16] was inactive. The result in [7], in [8], in assay [9], in [10], in [11] and in assay [12] was inactive. Further, the call in assay [20], in [13] and in [19] was inactive.

Consider `Cn1sccc1=O`, for which the AC50 was 142 µM (active) in [1]; 154 µM (active) in assay [4]; 153 µM (active) in assay [5]; 92.9 µM (active) in assay [8]; 160 µM (active) in assay [13]. Moreover, the result in [2], in assay [3], in assay [6], in [7], in assay [9] and in [10] was inactive. Also, the compound was called inactive in [11], in assay [17], in assay [18] and in [19].

For the compound `CCCCCCCCCCCC[N+](C)(C)CCCCCCCCCCCC`, the compound was called inactive in [1], in [2], in assay [4], in assay [5], in assay [6] and in [9]. Moreover, the result in assay [10], in [12], in assay [20], in [17], in assay [13] and in assay [15] was inactive. For the same compound, in assay [19], the compound was classed as inactive. Further, the half-maximal activity concentration (AC50) in assay [3] is 26.1 µM (active); in assay [7], 26.3 µM (active); in assay [8] it was 25.4 µM (active); in assay [11], 8.42 µM (active).

On to `CCCCCCCCCCCC[N+](C)(C)Cc1ccccc1`, for which the result in assay [1], in [2], in [3], in [4], in assay [16] and in [6] was inactive. The compound was called inactive in assay [7], in assay [9], in assay [10], in assay [11], in assay [13] and in [18]. Moreover, the outcome in [19] was inactive. Besides, the AC50 in [7] is 17.7 µM (active); in [11], 13.2 µM (active); in assay [13], 11.1 µM (active); in assay [18], 168 µM (active).
